This note sets out measurements from PubChem BioAssay AID488896 (Broad Institute, 2010).

Among all 320,000 compounds or so, about 3,100 (0.97%) were called active. Only a selection was taken, and actives are over-represented in it overall. A number with no mark means an inactive call.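 How the source made its calls: active means mean replicate inhibition of at least 70% and a set share of replicates each scoring 70 or more; inconclusive means meets just one of the two criteria; inactive means fails both criteria.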

Sequence of Scavenger receptor class B member 1 (Mus musculus) (Q61009 whole entry, looked up): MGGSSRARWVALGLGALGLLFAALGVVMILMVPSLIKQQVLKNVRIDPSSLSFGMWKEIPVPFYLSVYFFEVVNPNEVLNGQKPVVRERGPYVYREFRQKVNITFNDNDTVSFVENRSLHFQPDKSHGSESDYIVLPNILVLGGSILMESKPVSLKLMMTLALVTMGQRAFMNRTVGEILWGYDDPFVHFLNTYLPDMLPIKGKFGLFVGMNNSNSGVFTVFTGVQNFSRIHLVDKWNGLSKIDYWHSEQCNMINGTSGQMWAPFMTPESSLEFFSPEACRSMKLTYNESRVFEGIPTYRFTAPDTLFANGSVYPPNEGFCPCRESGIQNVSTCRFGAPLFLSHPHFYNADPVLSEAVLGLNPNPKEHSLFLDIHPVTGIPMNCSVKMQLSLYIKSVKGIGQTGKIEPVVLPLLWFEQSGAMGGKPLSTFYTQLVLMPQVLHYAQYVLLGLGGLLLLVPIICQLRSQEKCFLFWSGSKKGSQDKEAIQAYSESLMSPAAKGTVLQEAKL

The experiment has as its target Scavenger receptor class B member 1 (Mus musculus) (UniProt Q61009). Description: mouse SR-BI DiI-HDL uptake blockers – ldlA[mSR-BI] cells, fluorescence, single point, primary screen (AID 488896).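 Further: 0% = median of neutral control wells and 100% = median of positive control wells.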 Particulars: ldlA[mSR-BI] CHO cells, 3 h, at 12.5 µM, hits give high values.
For the molecule `CCOc1ccc2nc(NC(=O)c3cc([N+](=O)[O-])ccc3N3CCOCC3)sc2c1`, the inhibition was 78.1% (active). On to `COc1cccc2c1C(=O)c1c(O)c3c(c(O)c1C2=O)CC(O)(C(C)=NNC(=O)c1ccc(Cl)c(Cl)c1)CC3OC1CC(N)C(O)C(C)O1` (configuration not stated), for which the inhibition is 33.2%. As to `Nc1cc(=O)n(Cc2ccccc2)c(=O)n1Cc1ccccc1`, the inhibition is 0.22%. As to `C/C(=N\NC(=O)c1ccc(NS(=O)(=O)c2cccs2)cc1)c1ccc2ccccc2c1`, the inhibition is 75.7% (active). For `CC[C@]12c3[nH]c4cc(CCC(=O)N(C)C)ccc4c3CCN1C(=O)[C@@H](CC(=O)NCC13CC4CC(CC(C4)C1)C3)C[C@@H]2C(=O)N1CCN(C(=O)C2CC2)CC1`, the inhibition was 1.08%. On to `Cc1nc(NC(=O)CN(C)S(=O)(=O)c2ccc(Cl)cc2)sc1C`, for which the inhibition is 2.99%. With `COc1ccc(NC(=O)/C(N=Nc2cccc(S(=O)(=O)Nc3ccc(SC(F)F)cc3)c2)=C(\C)O)cc1`, the inhibition was -19.4%. Take `COC(=O)C1CC2=C(CC(C)(C)CC2=O)N(c2ccccc2)C1=O` (configuration not stated): the inhibition is -15.5%. For `O=C(CSc1nc2ccccc2[nH]1)N/N=C/C=C\c1ccccc1[N+](=O)[O-]`, the inhibition is 4.51%. Turning to `NC(=O)c1ccc(N2CCCC2)nc1`, the inhibition was -0.443%. Turning to `O=C(NC1=CC(=O)c2ccccc2C1=O)c1ccccc1`, the inhibition is 2.35%. `CN(C(=O)c1ccc(NC(=O)Cc2cccc(NC(=O)C3CCN(C(=O)c4ccccc4)CC3)c2)cc1)C1CC1`: the inhibition was 15%. In the case of `COc1ccc(-c2c(C)cc3oc(=O)cc(-c4ccccc4)c3c2C)cc1F`, the inhibition is 68.3%. The figure for `COc1ccc(/C(C)=N\NC(=O)c2ccc(-c3ccccc3)cc2)c(F)c1` is 67.1%; for `CCN1/C(=C\c2ccc3ccccc3[n+]2CC)Sc2cc(C)ccc21` it is 55.6%.

Turning to `CN(CCc1ccccc1)C(=O)c1cccc(NC(=O)Cc2cccc(NC(=O)C3CCCN(C(=O)CCc4ccccc4)C3)c2)c1` (configuration not stated), the inhibition was 78.5% (active). Take `CC1(C)Cc2cccc(OCC(=O)N3CCN(c4ccc([N+](=O)[O-])cc4)CC3)c2O1`: the inhibition was 71.3% (active).

Regarding `COc1ccc(CCN(C(=O)COc2ccccc2)c2nc(-c3ccccc3)cs2)cc1OC`, the inhibition was 24.1%. `CCOc1ccc(-n2c(O)c(/C=N/Nc3nnc(C)c(=O)[nH]3)c3ccccc3c2=O)cc1`: the inhibition was 108% (active).

With `CN1C(c2ccc(F)cc2)=CS/C1=C(/C#N)c1nnc2n1-c1ccccc1SC2`, the inhibition was 32.2%. Take `Oc1cccc(/C=N/Nc2ccc(Cl)nn2)c1O`: the inhibition was 10.6%. As to `O=C(N/N=C/c1ccccn1)c1ccc(S(=O)(=O)N2CCCCCC2)cc1`, the inhibition is 10.6%. Regarding `Cc1cc([N+](=O)[O-])ccc1NS(=O)(=O)c1ccccc1`, the inhibition was -11.2%.

Take `Cc1cccc(CC2(O)C(=O)Nc3ccccc32)n1` (configuration not stated): the inhibition was -13%.

`COc1cc(C2c3cc4c(cc3C(O)C3COC(=O)C23)OCO4)cc(OC)c1OC` (configuration not stated): the inhibition is -0.16%. On to `COc1cccc(/C=N/Nc2cc(C)nc(-c3ccccc3O)n2)c1O`, for which the inhibition was 84.7% (active). With `Cc1cccc(C)c1OC(=O)CSc1nnc(-c2ccccc2)o1`, the inhibition is -9.02%. Take `COc1ccc(CCN2CC(C(=O)OCC(=O)NCc3ccccc3Cl)CC2=O)cc1OC` (configuration not stated): the inhibition is -1.72%.

As for `CCOc1cc(N2CCOCC2)c(OCC)cc1NC(=O)c1cc(C)nc2ccccc12`, the inhibition was 20.8%. The value for `CN1CCC(N(C)C(=O)c2ccc(Cl)c(S(=O)(=O)Nc3ccc(Cl)cc3)c2)CC1` was -12%; that for `Cc1ccc(Nc2c(O)nc[nH]c2=O)cc1C` was 4.84%.

With `CCn1c2ccccc2c2cc(NC(=O)COC(=O)c3cc(S(=O)(=O)N4CCCCC4)ccc3Cl)ccc21`, the inhibition was 77.1% (active). Take `Cc1ccc(S(=O)(=O)N2CCN(C(=O)c3cc(S(=O)(=O)N4CCOCC4)ccc3F)CC2)cc1`: the inhibition was -4.26%.

As for `CC(C)CC(=O)N1CCN(Cc2cccc(Cl)c2)CC1`, the inhibition was -7.62%. Regarding `Cc1cccc(Nc2nc(-c3ccccc3)cs2)n1`, the inhibition was 52.4%.

Turning to `COc1ccc(C)cc1Nc1nc(-c2c(C)[nH]c3ccccc23)cs1`, the inhibition is 77.1% (active). The value for `Cc1ccc(C(=O)O)c(NC=O)c1OCc1ccccc1` was -19.3%; that for `Cc1ccc(S(=O)(=O)n2oc(=O)c(C3CCCCC3)c2N)cc1` was -8.19%; that for `COC[C@@H]1NS(=O)(=O)c2ccc(Br)cc2O[C@H]1c1ccccc1` was 5.43%. As for `Cc1cccc(NC(=O)c2sc3nc(N4CCOCC4)c4c(c3c2N)CCCC4)c1`, the inhibition was 68%. The value for `Cc1cc(C)cc(OCC(=O)NC(C)c2ccccc2)c1` (configuration not stated) was -23.6%.

On to `COc1ccc(Cl)cc1C=CC=NNC(=O)c1ccncc1`, for which the inhibition was 70%. The figure for `CCOc1ccc(NC(=O)c2ccc(NC(=O)CN3C(=O)C(=O)N(CC(C)C)C3=O)cc2)cc1` is 75.7% (active); for `COC(=O)Cc1nc2c(N)nc(N)nc2[nH]c1=O` it is -15.9%; for `Cc1ccccc1N/N=C/c1ccc(N2CCOCC2)cc1` it is 15.9%.

`O=[N+]([O-])c1ccc(C=NN=Cc2ccc([N+](=O)[O-])cc2)cc1`: the inhibition is 27%. The value for `N=C1c2ccccc2-c2ccccc21` was -9.24%; that for `COc1cccc(N(CC(=O)NC2CCCC2)C(=O)Cn2nnc(-c3ccc(C)cc3)n2)c1` was 73.6% (active). Turning to `N#CC(Cc1cc2ccccc2n1S(=O)(=O)c1ccccc1)OCc1ccccc1` (configuration not stated), the inhibition was 4.98%. Regarding `Cc1cccc(NC(=O)c2cccc(S(=O)(=O)N3CCCC3)c2)n1`, the inhibition is 26.2%. As for `CN(C)c1ccc(C(=S)N2CCN(C(=S)Nc3ccc(Cl)cc3)CC2)cc1`, the inhibition was 95% (active).

For `COc1ccc(Nc2nc(-c3cccnc3)nc3ccccc23)cn1`, the inhibition is 31.9%. With `COc1cccc(CC(=O)Nc2ccc(-c3csc(C)n3)cc2)c1`, the inhibition was 22%. Take `CC(Nc1ccc([N+](=O)[O-])cc1[N+](=O)[O-])c1ccccc1` (configuration not stated): the inhibition was 21.4%. Consider `COc1ccccc1C(=O)Nc1ccc(NC(=O)c2ccco2)c(C)c1`, for which the inhibition is 44.6%. As for `CC1(C)Cc2cccc(OCC(=O)NCc3ccccc3)c2O1`, the inhibition was 3.02%. The figure for `O=S(=O)(Cc1ccc(Cl)cc1Cl)c1ccc(Cl)cc1` is 15.8%.

Broadly, the inhibition is the change of the read-out against control, counted positive when it falls.
